# In PubChem BioAssay (NCATS):
# Results filed as inconclusive are left out. A number with no mark means an inactive call. Calls of active or inactive are those of the source. Calls come from the whole dose curve; as a rule, active = well fitted inhibition curve with a large enough effect; inconclusive = small, poorly fitted or top-dose-only effect; inactive = flat fitted curve, though single readings scatter.
# Columns and labels:
# [1] = tested on: CRL-7250; experiment: Cytotoxic Profiling of Annotated Libraries Using Quantitative High-Throughput Screening (AID 1296008); settings: Five cell lines viability, CellTiter-Glo ATP luminescence, 48-72 h; max response: stronger effect = lower value; note: nearly all actives have a fitted effect of over 60% in size
# In short: (§1)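 Cytotoxicity was measured as CellTiter-Glo ATP luminescence, read after 10 min at room temperature. Compound treatment of the cells lasted 48 or 72 hr at 37 degrees Celsius in a qHTS format.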
# [2] = tested on: HEK293; experiment: as above; settings: Five cell lines viability, CellTiter-Glo ATP luminescence, 48-72 h; max response: stronger effect = lower value
# In short: as §1
# % is set by controls: 0 for no effect and ±100 for the full control effect; potency is the fitted concentration of half-maximal effect.
structure (smiles),measurement,setting,value
CC(=O)OC[C@@]12C(=O)C[C@@H](C)[C@]3(C[C@@H](c4ccoc4)O[C@H]3OC(C)=O)[C@H]1CCC[C@]21CO1,max response,[1],-15.6%
same,max response,[2],-5.69%
C=C1C[C@]23C[C@H]1CC[C@H]2C1=C[C@H]2OC(=O)[C@@](C)([C@H]1[C@@H]3C(=O)O)[C@H]2O,max response,[1],2.1%
same,max response,[2],4.48%
C=C[C@H]1C(O[C@@H]2O[C@H](CO)[C@@H](O)[C@H](O)[C@H]2O)OC=C2C(=O)N3CCc4c([nH]c5ccccc45)[C@H]3C[C@H]21 (stereo partly drawn),outcome,[1],inactive
same,max response,[2],-11.2%
CC1(O)CC(O)C2(O)C=COC(O[C@@H]3O[C@H](CO)[C@@H](O)[C@H](O)[C@H]3O)C12 (stereo partly drawn),max response,[1],-2.75%
same,max response,[2],4.59%
CC1=CC(=O)C(=C(C)C)CC2C1CCC2(C)O (stereo not drawn),max response,[1],-11.2%
same,max response,[2],4.65%
C=C[C@@H]1[C@H](O[C@@H]2O[C@H](CO)[C@@H](O)[C@H](O)[C@H]2O)OC=C(C(=O)O)[C@H]1CCOC(=O)/C=C/c1ccc(O)c(O)c1,max response,[1],1.95%
same,max response,[2],4.3%
C=C(CO)C12OC1C1(C)C(=CC2=O)C(O)C(O)CC1C (stereo not drawn),max response,[1],-0.172%
same,max response,[2],-0.602%
C=C1CCC2C(C(C)(C)O)CCC2(C)CC(O)C(=C)CCC1O (stereo not drawn),max response,[1],-17.3%
same,max response,[2],2.07%
CC(C)(C)Nc1nc(Nc2ccc(C(N)=O)cc2)cc(N)c1C#N,Potency,[1],13 µM (active)
same,Potency,[2],1.64 µM (active)
CCOCc1nc2c(N)nc3ccccc3c2n1CC(C)(C)O,max response,[1],-6.16%
same,max response,[2],-5.94%
COC(=O)[C@@]1(c2ccc(C)cc2)C[C@H]1CN1CCC(O)(c2ccccc2)CC1,max response,[1],3.12%
same,max response,[2],-9.08%
C=C(C(=O)O)C1CC2=C(C)CCCC2(C)C[C@@H]1O (stereo partly drawn),outcome,[1],inactive
same,max response,[2],-3%
CC(C)=CCC[C@](C)(O[C@@H]1O[C@H](CO)[C@@H](O)[C@H](O)[C@H]1O)[C@H]1CC[C@]2(C)[C@@H]1[C@H](O)CC1[C@@]3(C)CC[C@H](O)C(C)(C)C3[C@@H](O[C@@H]3O[C@H](CO)[C@@H](O)[C@H](O)[C@H]3O)C[C@]12C (stereo partly drawn),max response,[1],-0.753%
same,max response,[2],-3.92%
O=C(CN1C(=O)C2(CCCC2)NCC1c1cc(F)cc(F)c1)Nc1ccc2c(c1)CC1(C2)C(=O)Nc2ncccc21 (stereo not drawn),outcome,[1],inactive
same,max response,[2],-6.98%
C=C1C(=O)OC2C1C(O)CC1(C)C(O)CCC(C=O)C21 (stereo not drawn),outcome,[1],inactive
same,max response,[2],-0.284%
COc1ccc(CN2C(=O)C(=O)c3cc(S(=O)(=O)N4CCC[C@H]4COc4cccnc4)ccc32)cc1,outcome,[1],inactive
same,outcome,[2],inactive
Cn1c(=O)n(-c2ccc(C(C)(C)C#N)cc2)c2c3cc(C#Cc4cccnc4)ccc3ncc21,Potency,[1],0.0224 µM (active)
same,Potency,[2],0.0893 µM (active)
C[C@@H]1CCC/C=C/[C@H]2CC(=O)C[C@@H]2[C@@H](O)/C=C/C(=O)O1,max response,[1],-3.74%
same,max response,[2],-12%
C/C1=C\C[C@]2(C)C(=O)C(O)=C([C@H](C)CO)[C@H]2C/C=C(\C)[C@@H](O)CC/C(C)=C/CC1,max response,[1],3.52%
same,max response,[2],2.1%
COc1c(C)c(OCC(O)C(C)(C)O)cc2c1COC2=O (stereo not drawn),max response,[1],4.27%
same,max response,[2],-24.2%
O=C(OC[C@@]1(O)CO[C@@H](O[C@H]2[C@H](Oc3ccc(O)cc3)O[C@H](CO)[C@@H](O)[C@@H]2O)[C@@H]1O)c1ccc(O)cc1,outcome,[1],inactive
same,max response,[2],-7.32%
O=C(CCCCN1CCOCC1)Nc1ccc(-c2cccnc2)cc1,max response,[1],-12%
same,max response,[2],0.956%
CCOc1cc2ncc(C#N)c(Nc3ccc(F)c(Cl)c3)c2cc1NC(=O)/C=C/CN(C)C,Potency,[1],0.651 µM (active)
same,Potency,[2],1.64 µM (active)
CC1(C)CC[C@]2(C(=O)O)CC[C@]3(C)C(=CCC4[C@@]5(C)CC[C@H](O[C@@H]6O[C@H](CO)[C@@H](O)[C@H](O)[C@H]6O[C@@H]6O[C@H](CO)[C@@H](O)[C@H](O)[C@H]6O)[C@@](C)(CO)C5CC[C@]43C)[C@@H]2C1 (stereo partly drawn),max response,[1],-6.6%
same,max response,[2],-6.18%
CC1CC(O)/C=C/C(O)C(O)CC(=O)Cc2c(Cl)c(O)cc(O)c2C(=O)O1 (stereo not drawn),max response,[1],2.61%
same,max response,[2],0.716%
C[C@@]12C[C@]3(O)O[C@H](O1)[C@]1(COC(=O)c4ccccc4)[C@H]3C[C@@]12O[C@@H]1O[C@H](CO)[C@@H](O)[C@H](O)[C@H]1O,max response,[1],0.654%
same,max response,[2],0.308%
Cc1cnc(NC(=O)Nc2cc(Br)c(C)cc2OCC2CNCCO2)cn1 (stereo not drawn),Potency,[1],13 µM (active)
same,Potency,[2],1.3 µM (active)
C[C@@H]1CN(Cc2ncccn2)C[C@H]1c1nc2c(cnn2C2CCOCC2)c(=O)[nH]1,max response,[1],1.7%
same,max response,[2],-4.3%
CC1(C)CCCC2(C)C=C(C(=O)O)C(O)CC12 (stereo not drawn),outcome,[1],inactive
same,max response,[2],-6.67%
O=C(OC[C@H]1O[C@H](O[C@]2(CO)O[C@H](CO)[C@@H](O)[C@@H]2O)[C@H](O)[C@@H](O)[C@@H]1O)c1ccccc1,max response,[1],-1.41%
same,max response,[2],1.14%
COc1cc2ncnc(Nc3cccc(O)c3)c2cc1OC,outcome,[1],inactive
same,max response,[2],-2.36%
CNC(=O)c1cccc(-c2ccc3c(N4CCOC[C@@H]4C)nc(N4CCOC[C@@H]4C)nc3n2)c1,Potency,[1],0.58 µM (active)
same,Potency,[2],0.366 µM (active)
CC(C)c1cccc2c(-c3ccccc3)cc(-c3ccc(-c4ccc(C(=O)O)cc4)[nH]3)nc12,max response,[1],-17.4%
same,max response,[2],-107%
COc1cc(O)cc(C)c1C(=O)O[C@H]1[C@@H](OC(C)=O)[C@H](n2ccc(=O)[nH]c2=O)O[C@@H]1CO,outcome,[1],inactive
same,max response,[2],4.85%
COc1cc(N2CCC(N3CCN(C)CC3)CC2)ccc1Nc1ncc(Cl)c(-c2c[nH]c3ccccc23)n1,Potency,[1],10.3 µM (active)
same,Potency,[2],2.91 µM (active)
COC1CC(O[C@H]2CC[C@@]3(C)C(=CC[C@]4(O)C3[C@H](OC(C)=O)[C@@H](OC(=O)c3ccccc3)[C@]3(C)[C@@H](C(C)=O)CC[C@@]34O)C2)OC(C)C1OC1CC(OC)C(OC2CC(OC)C(OC3OC(C)C(OC4OC(CO)C(O)C(O)C4O)C(OC)C3O)C(C)O2)C(C)O1 (stereo partly drawn),outcome,[1],inactive
same,max response,[2],1.75%
CN(C)c1ccc2c(c1)OC(N)=C(C#N)C2c1cccc(C(F)(F)F)c1 (stereo not drawn),Potency,[1],1.64 µM (active)
same,Potency,[2],0.184 µM (active)
Cc1cc(N2CCN([C@@H]3CN[C@H](C(=O)N4CCSC4)C3)CC2)n(-c2ccccc2)n1,max response,[1],-17.8%
same,max response,[2],-23.9%
CC(C)C(N)C(=O)OCCOCn1cnc2c(=O)[nH]c(N)nc21 (stereo not drawn),max response,[1],2.37%
same,max response,[2],1.16%
CC1(C)CC[C@@]2(C(=O)O[C@@H]3O[C@H](CO)[C@@H](O)[C@H](O)[C@H]3O)C(C1)C1=CCC3[C@@]4(C)CC[C@@H](O[C@@H]5O[C@H](C(=O)O)[C@@H](O[C@@H]6OC[C@@H](O)[C@H](O)[C@H]6O)[C@H](O[C@@H]6OC[C@](O)(CO)[C@H]6O)[C@H]5O)C(C)(C)C4CC[C@@]3(C)[C@]1(C)C[C@H]2O (stereo partly drawn),outcome,[1],inactive
same,max response,[2],-3.68%
CC1OC(O[C@H]2CC[C@@]3(C)C(CC[C@]4(C)C3CC=C3C5CC(C)(C)CC[C@]5(C(=O)OC5OC(CO)C(OC6OC(COC7OCC(O)C(O)C7O)C(O)C(O)C6O)C(O)C5O)CC[C@]34C)C2(C)C)C(O)C(O)C1OC1OCC(OC2OCC(O)C(O)C2O)C(O)C1O (stereo partly drawn),max response,[1],-5.53%
same,max response,[2],1.98%
CC1CCC23COC(=O)C2=CC(O)CC3C1(C)CCC1=CC(O)OC1=O (stereo not drawn),max response,[1],-0.17%
same,max response,[2],1.91%
CC1OC(OC2C(OC3C(O[C@H]4CC[C@@]5(C)C(CC[C@]6(C)C5C(=O)C=C5C7CC(C)(C)CC(O)[C@]7(C)CC[C@]56C)C4(C)C)OC(C(=O)O)C(O)C3O)OCC(O)C2O)C(O)C(O)C1O (stereo partly drawn),max response,[1],-0.894%
same,max response,[2],2.13%
Cc1ccc(C(=O)N(CCCN)C(c2oc3cc(Cl)ccc3c(=O)c2Cc2ccccc2)C(C)C)cc1 (stereo not drawn),max response,[1],-42.6%
same,max response,[2],-125%
Cc1onc(C(=O)N2CCN(C(c3ccc(Cl)cc3)c3ccc(Cl)cc3)CC2)c1[N+](=O)[O-],Potency,[1],0.58 µM (active)
same,Potency,[2],0.82 µM (active)
O=C(NCc1ccc(F)cc1)C(=O)c1c[nH]c2ccccc12,outcome,[1],inactive
same,max response,[2],-9.93%
OC[C@H]1O[C@@H](O[C@H]2[C@H](OCCc3ccccc3)O[C@H](CO)[C@@H](O)[C@@H]2O)[C@H](O)[C@@H](O)[C@@H]1O,outcome,[1],inactive
same,max response,[2],-0.444%
CC(=O)OC1C(c2ccccc2)CCC(c2ccccc2)C1OC(C)=O (stereo not drawn),max response,[1],2.93%
same,max response,[2],-10.8%
COc1cc(O)cc(/C=C/c2ccc(O[C@@H]3O[C@H](CO)[C@@H](O)[C@H](O)[C@H]3O)cc2)c1,max response,[1],-0.761%
same,max response,[2],-4.02%
CC(C)O[C@@H]1O[C@H](CO)[C@@H](O)[C@H](O)[C@H]1O,max response,[1],1.32%
same,max response,[2],1.2%
C=C1C(O)C(O)C2(CC3C(C)=CCC4C(C)(CO)CCCC34C)OC2C1O (stereo not drawn),max response,[1],-2.93%
same,max response,[2],-13.5%
Cc1cc(Cl)ccc1COc1ccnn1-c1cc(C(=O)O)ccn1,max response,[1],0.791%
same,max response,[2],-13.3%
CC(C)CC1NC(=O)C(C)NC(=O)C(CC(C)C)OC(=O)CCCNC1=O (stereo not drawn),max response,[1],-2.1%
same,max response,[2],-5.55%
CCC(C)C(=O)OC1CC(O)C23C4OCC5(C(O)CC2C1(C)C(O)O4)C3C(=O)CC1(C)C(c2ccoc2)CC2OC215 (stereo not drawn),Potency,[1],3.55 µM (active)
same,Potency,[2],2.52 µM (active)
